Results from PubChem BioAssay (NCI).
This is part of a sample that, as a whole, favours compounds with a hit. Of some 79,000 tested, about 15% had one in any assay. Values without a mark were called inactive. Calls of active or inactive are those of the source. Cut-off read from the data, not from the text of the source: active = growth inhibition above about 70%; inactive = the rest. Where a SMILES comes first, the peptide text is derived from it. The star is where a group is joined. Cbz = O=C(OCc1ccccc1)*; CH2Cl = ClC*

Columns and labels:
[1] = NCI Yeast Anticancer Drug Screen. Data for the rad50 strain (AID 155);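 note: 0% = growth of vehicle-only cultures of the same strain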; conditions: S. cerevisiae rad50 strain growth inhibition, hits give high values
Summary of the method: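 Genetically altered yeast (DNA repair pathway); compound treatment; growth inhibition vs vehicle ctrl.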

[2] = NCI Yeast Anticancer Drug Screen. Data for the mec2-1 strain (AID 157); conditions: S. cerevisiae mec2-1 strain, hits give high values
Summary of the method: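 Compounds were applied to mec2-1 yeast cells. Their growth was then compared with that of vehicle-treated cultures to give growth inhibition.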

[3] = NCI Yeast Anticancer Drug Screen. Data for the sgs1 mgt1 strain (AID 161);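 note: 0% = growth of cultures given vehicle only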; conditions: S. cerevisiae sgs1 mgt1 strain, hits give high values
Summary of the method: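 Yeast cells carrying a defined DNA-repair defect were exposed to test compounds. Growth inhibition was measured relative to vehicle-treated controls.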

[4] = NCI Yeast Anticancer Drug Screen. Data for the cln2 rad14 strain (AID 165);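 note: 0% = growth equal to vehicle treated cultures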; conditions: S. cerevisiae cln2 rad14 strain, hits give high values
Summary of the method: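 Strain: cln2 rad14 yeast, altered in cell cycle control and DNA damage repair. Read-out: growth inhibition vs vehicle.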

[5] = NCI Yeast Anticancer Drug Screen. Data for the bub3 strain (AID 167); conditions: S. cerevisiae bub3 mutant strain, hits give high values
Summary of the method: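 Yeast carrying a defined mutation is treated with each compound, and growth is compared with that of vehicle-exposed cells to give inhibition.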

[6] = NCI Yeast Anticancer Drug Screen. Data for the mlh1 rad18 strain (AID 175); conditions: S. cerevisiae mlh1 rad18 strain growth inhibition, hits give high values
Summary of the method: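 A repair-deficient yeast strain is exposed to test compound, and growth is scored relative to vehicle-treated controls.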

[7] = at 5.0 µM (retest, dose inferred, filed as 0.5)
[8] = at 50.0 µM (retest, dose inferred, filed as 5.0)

| Structure (SMILES) | growth inhibition [1, 7] | growth inhibition [1, 8] | growth inhibition ([1]; at 50.0 µM) | growth inhibition [2, 7] | growth inhibition [2, 8] | growth inhibition ([2]; at 50.0 µM) | growth inhibition [3, 7] | growth inhibition [3, 8] | growth inhibition ([3]; at 50.0 µM) | growth inhibition [4, 7] | growth inhibition [4, 8] | growth inhibition ([4]; at 50.0 µM) | growth inhibition [5, 7] | growth inhibition [5, 8] | growth inhibition ([5]; at 50.0 µM) | growth inhibition [6, 7] | growth inhibition [6, 8] | growth inhibition ([6]; at 50.0 µM) |
| --- | --- | --- | --- | --- | --- | --- | --- | --- | --- | --- | --- | --- | --- | --- | --- | --- | --- | --- |
| COc1ccc2c(c1)[n+]([O-])c(C(N)=O)c(N)[n+]2[O-] | 23% | 100% (active) | 99.4% (active) | 14% | 100% (active) | 99.5% (active) | 17% | 99% (active) | 99.3% (active) | 31% | 98% (active) | 99.1% (active) | 40% | 99% (active) | 98.4% (active) | 42% | 99% (active) | 99.2% (active) |
| CNC1C(O)C(NC)C2OC3(O)C(=O)CC(C)OC3OC2C1O (configuration not stated) | -7% | 6% | 84.1% (active) | 1% | -19% | 89.8% (active) | -7% | -1% | 9.05% | 17% | 23% | 83.7% (active) | -1% | -9% | 86.3% (active) | -27% | -30% | 86.7% (active) |
| O=[N+]([O-])c1cc(Cc2cc([N+](=O)[O-])c3cccnc3c2O)c(O)c2ncccc12 | 96% (active) | 98% (active) | 98.3% (active) | 89% (active) | 98% (active) | 97.2% (active) | 85% (active) | 98% (active) | 98.4% (active) | 65% | 97% (active) | 93.5% (active) | 73% (active) | 98% (active) | 97.4% (active) | 90% (active) | 97% (active) | 97.8% (active) |
| COc1ccc(C(=O)c2cc(Cl)ccc2N)cc1 | 16% | 93% (active) | 99% (active) | -1% | 87% (active) | 98.2% (active) | 8% | 91% (active) | 99.1% (active) | -8% | 71% (active) | 92.1% (active) | 1% | 73% (active) | 99.2% (active) | -1% | 95% (active) | 94.2% (active) |
| COc1ccccc1NC(=O)/C(=C/n1c(=S)sc2ccccc21)C(C)=O | -19% | 14% | 38.3% | -19% | 14% | 48% | 7% | 20% | 63.6% | 11% | 17% | 64.2% | -9% | 30% | 29.5% | -14% | 14% | 47% |
| NC(N)=Nc1ccc(C(=O)Oc2c(Cl)cc([N+](=O)[O-])cc2Cl)cc1 | -30% | 46% | 48% | -6% | 28% | 30.2% | 4% | 65% | 71.1% (active) | -9% | 32% | 21.9% | -6% | 40% | 25.9% | 12% | 56% | 32.9% |
| OCC(O)C(O)C(O)/C=N\Nc1ccccc1 (configuration not stated) | 9% | 19% | 49.6% | -3% | -6% | 44.4% | -5% | 15% | 39.5% | -3% | -7% | 43% | 1% | 31% | 51.5% | 16% | 42% | 18.1% |
| CCCCCCCN=C(N)c1ccc(C(=O)OC2CCCCC2)cc1 | -1% | 84% (active) | 96.8% (active) | 17% | 89% (active) | 98% (active) | 34% | 98% (active) | 99% (active) | 1% | 70% (active) | 96.4% (active) | 1% | 73% (active) | 97.5% (active) | 21% | 90% (active) | 99% (active) |
| CN(C)c1ccc(C2(Cl)c3ccccc3N(Cc3ccccc3)c3ccccc32)cc1 | 99% (active) | 94% (active) | 96.5% (active) | 99% (active) | 95% (active) | 97.2% (active) | 99% (active) | 95% (active) | 96% (active) | 99% (active) | 93% (active) | 93.2% (active) | 99% (active) | 94% (active) | 96.4% (active) | 99% (active) | 94% (active) | 96.3% (active) |
| Cc1cccc2c1Oc1ccccc1C2N1C(=O)/C(=C/c2ccccc2Cl)SC1=S (configuration not stated) | 99% (active) | 74% (active) | 60.1% | 99% (active) | 48% | 29.1% | 100% (active) | 29% | 38.4% | 96% (active) | 1% | 16.4% | 99% (active) | 74% (active) | 12.6% | 99% (active) | 72% (active) | 64.2% |
| CC(Cc1ccccc1)NNC(C)Cc1ccccc1 (configuration not stated) | 10% | 81% (active) | 99.5% (active) | 4% | 64% | 96.2% (active) | 11% | 90% (active) | 75.5% (active) | -39% | 63% | 83.2% (active) | 16% | 91% (active) | 94.5% (active) | 7% | 83% (active) | 99.5% (active) |
| CC(C)CC(NC(=O)OCc1ccccc1)C(=O)NC(Cc1ccccc1)C(=O)CCl (stereo not drawn) (Cbz-Leu-Phe-CH2Cl; configuration not given here) | 43% | 62% | 28.9% | 48% | 86% (active) | 58.5% | 27% | 46% | 53.8% | 16% | 52% | -8.15% | 51% | 77% (active) | 87.5% (active) | 46% | 74% (active) | 54.9% |
| CCN(CC)CCCC(C)Nc1cc(C)nc2c1ccc1c2ccc2c(NC(C)CCCN(CC)CC)cc(C)nc21 (configuration not stated) | -2% | 61% | 58.1% | -39% | 91% (active) | 53.7% | -1% | 59% | 49.5% | 7% | 20% | 71.4% (active) | -2% | 96% (active) | 96.3% (active) | -1% | 85% (active) | 54.2% |
| CCCCCCCCNc1ccc(Cl)cc1 | 46% | 96% (active) | 91.8% (active) | 26% | 98% (active) | 93% (active) | 49% | 97% (active) | 98.2% (active) | 25% | 94% (active) | 81.2% (active) | 8% | 97% (active) | 74.1% (active) | 40% | 97% (active) | 98% (active) |
| Nc1ncnc2c1c(-c1ccccc1)cn2-c1ccc(Br)cc1 | 23% | 38% | 43.1% | 16% | 43% | 21.7% | 47% | 80% (active) | 94% (active) | 13% | 44% | 28.1% | 3% | 37% | -1.8% | 14% | 58% | 58.9% |
| CC([C@H]1CCC2C3CCC4CC5(CC[C@]4(C)C3CC[C@@]21C)c1ccccc1C(=O)N5C)N(C)C (some centres not stated) | -11% | 81% (active) | 83.3% (active) | -11% | 55% | 89.4% (active) | 11% | 87% (active) | 89.6% (active) | 14% | 85% (active) | 73.3% (active) | 6% | 83% (active) | 86.5% (active) | 18% | 84% (active) | 78.2% (active) |
| O=C(O)/C(=C\c1cc(I)c(O)c(I)c1)c1ccc(I)cc1 | 3% | 39% | 88.3% (active) | 42% | 70% (active) | 80.6% (active) | 34% | 75% (active) | 91.8% (active) | 19% | 70% (active) | 82.7% (active) | 3% | 59% | 48% | 37% | 76% (active) | 80.8% (active) |
| O=C(Cc1ccccc1)NNc1nc(NNC(=O)c2ccncc2)nc(Nc2ccccc2)n1 | 11% | 18% | 26% | -9% | 11% | 10.4% | 12% | 11% | 33.3% | -10% | 21% | -2.6% | -10% | 19% | 36.6% | 13% | 25% | 51.1% |
| CCCOC1=C(Cl)C(=O)c2cccc([N+](=O)[O-])c2C1=O | 94% (active) | 98% (active) | 99.5% (active) | 97% (active) | 99% (active) | 99.5% (active) | 81% (active) | 99% (active) | 99.4% (active) | 20% | 99% (active) | 99% (active) | 97% (active) | 99% (active) | 99.5% (active) | 93% (active) | 98% (active) | 99.1% (active) |
